Experimental data reported in PubChem BioAssay (NCI).
This is part of a sample that, as a whole, favours compounds with a hit. Of some 83,000 tested, about 20% had one in any assay.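 Growth was measured after 48 h exposure to one concentration of compound in 96-well plates. Values under 10 count as active.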 Unmarked numbers belong to inactive results. Calls of active or inactive are those of the source.

Assays:
Experiment in all cases: NCI-60 one-dose screen, 48 h (100 = growth as untreated, 0 = no growth, -100 = all killed)
Details in all cases: 10 µM
NCI-H23 lung = test system: NCI-H23 lung
NCI-H226 lung = test system: NCI-H226 lung
NCI-H322M lung = test system: NCI-H322M lung
HOP-62 NSCLC = test system: HOP-62 NSCLC
NCI-H460 lung = test system: NCI-H460 lung
HOP-92 NSCLC = test system: HOP-92 NSCLC
NCI-H522 lung = test system: NCI-H522 lung
A549/ATCC NSCLC = test system: A549/ATCC NSCLC
786-0 renal = test system: 786-0 renal
COLO 205 colon = test system: COLO 205 colon

SMILES	growth (NCI-H23 lung)	growth (NCI-H226 lung)	growth (NCI-H322M lung)	growth (HOP-62 NSCLC)	growth (NCI-H460 lung)	growth (HOP-92 NSCLC)	growth (NCI-H522 lung)	growth (A549/ATCC NSCLC)	growth (786-0 renal)	growth (COLO 205 colon)
COc1cc(/C=C/C(=O)c2cc(-c3ccccc3)ccc2O)cc(OC)c1OC	66.3%	93.4%	86.1%	83.8%	67.6%	61.3%	54.9%	85%	94%	91.5%
CCCCCCCCCCCCc1ccc(C(=O)/C=C/C(=O)O)cc1	78.6%	121%	116%	93%	94.2%	46.4%	-24.2% (active)	78.4%	-3.51% (active)	21.6%
Brc1ccc(-c2cn3ccnc3c(-c3ccc(Br)cc3)n2)cc1	59.8%	70.6%	86.7%	33.2%	16.8%	55.8%	-14.9% (active)	31.9%	57.8%	7.83% (active)
C#C[C@]1(O)CC[C@H]2[C@@H]3CC[C@H]4CC(F)(F)CC[C@]4(C)[C@H]3CC[C@@]21C	95.5%	90.4%	89%	67.5%	83.9%	93.8%	105%	77.2%	101%	90.9%
COc1cc(N=C2C(=O)N(Cc3ccccc3)c3ccccc32)cc(OC)c1OC	89.9%	88.3%	108%	101%	103%	35.6%	75%	103%	103%	114%
COc1ccc(S(=O)(=O)Nc2ccc(OCc3nnc(-c4ccc(Cl)cc4)o3)c(F)c2)cc1	43.4%	59.8%	80.2%	74.4%	59.4%	60.6%	43.4%	47.4%	67.8%	89.2%
N/C(=N\O)c1cn(C2OC(CO)C(O)C2O)c2ncnc(N)c12 (stereo not given)	-1.68% (active)	26.4%	11%	-18.8% (active)	-44.1% (active)	-6.61% (active)	-42.9% (active)	4.88% (active)	20.9%	-92.4% (active)
CCCCCc1cc[n+](CC(=O)c2ccc(Cl)cc2)cc1	81.5%	90.8%	85.3%	92.7%	98.5%	78%	72.1%	91.3%	76.2%	80.5%
CC(C)c1[nH]nc2c(NCc3ccc(-c4ccccn4)cc3)nc(SCCN(C)C)nc12	-23.8% (active)	2.16% (active)	17%	-11.2% (active)	8% (active)	-15.9% (active)	-48.3% (active)	8.6% (active)	11.3%	-42% (active)
COc1cccc(-c2nnc(COc3ccc(-c4nc5ccc(C)cc5[nH]4)cc3OC)o2)c1	88%	84.6%	98%	101%	36.7%	74%	91.2%	61.8%	81.5%	72.6%
COc1ccc(-c2cc(/C=C/C(=O)c3ccc(N)cc3)[nH]n2)cc1OC	51.6%	82.3%	38.3%	55.4%	3.19% (active)	33.5%	24.7%	32%	42.6%	27.1%
CCCCCN(CCCCC)C(C)C(O)c1ccc2cc(Cl)c3ccccc3c2c1 (stereo not given)	84.9%	86.2%	103%	92.1%	80.5%	55.9%	90%	102%	98.5%	83.9%
CCN(CC)CCOC(=O)c1ccc(NC(=O)Nc2cccc(Cl)c2)cc1	95.8%	99.6%	103%	93.4%	108%	85.1%	86.7%	91.4%	95.5%	105%
Clc1ccc(-c2nc(-c3cccs3)cn3ccnc23)cc1	71.1%	72%	97.4%	57.7%	81.3%	81.5%	28%	57.4%	99.8%	71.1%
CC[C@@]1(C(N)=O)CC2C=CC1C2 (stereo not given in full)	110%	102%	142%	111%	122%	97.2%	101%	107%	98.9%	114%
COc1ccc(-c2nc(SCC(=O)c3ccc(Br)cc3)[nH]c(=O)c2C#N)cc1	106%	98.1%	97.3%	101%	108%	85.9%	95.4%	99.6%	89.9%	119%
CN(C)c1ccc2c(c1)OC(N)=C(C#N)C2c1ccc2c(c1)CCO2 (stereo not given)	35.5%	48.9%	51.4%	36.3%	9.76% (active)	58.8%	-6.52% (active)	21.9%	34.8%	-26% (active)
CCOc1cc(Br)c(C(C)NC(=O)c2cccc(OC)c2)cc1OCC (stereo not given)	79.7%	89.2%	94.3%	87.3%	78.1%	8.9% (active)	83.6%	76.6%	68.1%	23.8%
COc1cccc(C2(C)Nc3ccccc3-c3nc4ccccc4n32)c1 (stereo not given)	102%	102%	92%	97.7%	101%	93.4%	103%	102%	101%	109%
[O-]c1c[n+](-c2ccc(Cl)cc2)no1	106%	103%	94.1%	91.3%	101%	83.8%	122%	108%	108%	103%
Cc1ccc(C(=O)O)c(N)c1C	94.4%	98.6%	96.1%	90.2%	108%	98.8%	87.3%	111%	103%	117%
COc1ccc(-c2ccc(-c3ccc(C(=N)N)c(F)c3)s2)cc1	-81.9% (active)	-41% (active)	-91.5% (active)	-75.7% (active)	-84.2% (active)	-87.8% (active)	-76.5% (active)	-81.9% (active)	-82.5% (active)	-71.1% (active)
CCCCCCCCCCSC(=N)N (tested in a mixture with another compound)	80%	94.2%	105%	77.3%	52.5%	41.8%	53.7%	75.3%	52.4%	-59.2% (active)
O=C(C=P(c1ccccc1)(c1ccccc1)c1ccccc1)c1ccc(Br)cc1	85.8%	96.5%	78.6%	125%	93%	67.1%	59.5%	72.4%	97.9%	96%
O=c1oc2cc(OS(=O)(=O)C3CC3)ccc2c2c1CCCCCC2	70.4%	67.2%	104%	83.2%	86.2%	85.2%	79.2%	69.6%	93%	40.9%
C[C@@H]1N=C(c2ccc(Br)cc2)Nc2nc3ccccn3c2C1=O	53.7%	68.3%	74%	55.8%	32.5%	59.5%	34.8%	54.7%	83.1%	26.3%
Cc1ncc([N+](=O)[O-])n1CCOc1ccc(C(=O)/C=C/c2ccc(C(F)(F)F)cc2)cc1	88%	76.2%	66.4%	88.9%	79.5%	67.1%	67.1%	55.5%	63.3%	61.2%
COc1cc(NS(C)(=O)=O)ccc1Nc1c2ccc(Cl)cc2nc2c(OC)cccc12	-23.6% (active)	-37.4% (active)	57.5%	-14.3% (active)	-46.9% (active)	14.5%	-6.02% (active)	-7.09% (active)	-39.5% (active)	34.3%
